# Measured values published in PubChem BioAssay (NCATS).
# Inconclusive results are not listed. Where a call stands in place of a potency, no number is given. Activity calls are given as the source filed them. Calls follow the shape of the dose curve; as a rule, active = well fitted cell-killing curve with a large enough effect; inconclusive = small, poorly fitted or top-dose-only effect, or effect the other way; inactive = flat fitted curve, though single readings scatter.
# Tested on: CAOV3
# Assay: Primary qHTS to identify gynecologic anti-cancer compounds using libraries of approved drugs and bioactive compounds (AID 1345084); also: nearly all actives have a fitted effect of over 55% in size
# Conditions: Gynecologic cancer cell panel viability, ATPlite luminescence, 48 h; series mostly up to 57.5 µM
# From the text: National Center for Advancing Translational Sciences [NCATS] Assay Overview: Chemotherapeutic drug responses vary from cancer to cancer and from patient to patient. These variations could be caused by a number of factors including patient genomic background, tumor mutations, tumor heterogeneity, and aspects of drug treatment. Chemotherapeutic drug resistance is also a common issue and can lead to ineffective treatment and patient death. Here we have profiled the cell killing effects of thousands of compounds to characterize the responses in three gynecological cancers, identify cancer-selective compounds, and understand the diversity of responses to these compounds from pan-cancer suppressors to single cell line selective compounds. In this assay, we screened a 7,914 compound drug library that included approved drug and bioactive compounds in six ovarian, three cervical, and […] placental cancer cell lines using the ATPlite assay for cell viability. […] The cervical cancer cell lines included HeLa, Ca Ski, and C-33 A. The placental cancer cell lines included JEG-3. HEK 293T cells were used as the control cell line to determine the selectivity index. ATPlite is a luminescence based assay reliant on the conversion of a luciferase substrate to light in the presence of ATP. As a cytotoxic compound will suppress growth and decrease the number of cells, the concentration of ATP will decrease, and less light signal will be detected in the well.
# Assay Protocol Summary: 1,000 cells in 4 uL of media were dispensed into white, solid bottom 1536-well plates using a Multidrop Combi (Thermo Scientific). The Assay plates were incubated for 16 hours at 37 C with 5% CO2 in assay plates, followed by the addition of 23 nL of DMSO or drug dissolved in DMSO. Each compound was assayed in five concentrations (0.092, 0.46, 2.3, 11.5, and 57.5 uM), using the automated Wako 1536 Pin Tool workstation and incubated at 37 C with 5% CO2 48 hours. 4 uL of ATPlite, the ATP monitoring reagent, was then added to the each well of the assay plates using the Multidrop Combi reagent dispenser followed by incubation for 15 minutes at room temperature. The resulting luminescence was measured using the ViewLux plate reader.
# Potency is read from the fitted curve at half-maximal effect.
row,SMILES,Potency
1,CC[C@H]1C[C@@H]2C[C@H]3c4[nH]c5ccc(OC)cc5c4CCN(C2)[C@@H]13,inactive
2,CCCN(CCC)CCc1c[nH]c2ccccc12,inactive
3,CCCC(C)C1(CC)C(=O)N=C(S)NC1=O (stereo not given),inactive
4,OC(O)C(Cl)(Cl)Cl,inactive
5,CC(CC(C(N)=O)(c1ccccc1)c1ccccc1)N(C)C (stereo not given),inactive
6,ClC1=C(Cl)C2(Cl)C(CBr)CC1(Cl)C2(Cl)Cl (stereo not given),inactive
7,CCS(=O)(=O)C(C)(C)S(=O)(=O)CC,inactive
8,Cc1ccc([N+](=O)[O-])[c]2c1[O][Hg]2,6.31 µM (active)
9,O=c1[nH]c2cc(Cl)ccc2n1C1CCNCC1,inactive
10,CCC(=O)O[C@H]1CC[C@H]2[C@@H]3CCC4=CC(=O)CC[C@]4(C)[C@H]3CC[C@]12C,inactive
11,CC(C)=C[C@@H]1[C@@H](C(=O)OCc2coc(Cc3ccccc3)c2)C1(C)C,inactive
12,Cc1ccc(N=CN(C)C=Nc2ccc(C)cc2C)c(C)c1,inactive
13,CCN1CCCC1CNC(=O)C(O)(c1ccccc1)c1ccccc1 (stereo not given),inactive
14,O=C(O)CCCCCCNC1c2ccccc2CCc2ccccc21,inactive
15,CCOC(=O)C(c1c(O)c2ccccc2oc1=O)c1c(O)c2ccccc2oc1=O,inactive
16,COc1ccc2c(C(=O)c3ccc(Cl)cc3)c(C)n(CC(=O)O)c2c1,inactive
17,COP(=O)(OC)C(O)C(Cl)(Cl)Cl (stereo not given),inactive
18,Nc1ccc(Cl)cc1C(=O)c1ccccc1F,inactive
19,Cc1cccc(Cc2cnc[nH]2)c1C,inactive
20,COc1cc(C[C@@H](C)N)c(OC)cc1Br,inactive

row,SMILES,Potency
1,C[C@]12CC[C@H]3[C@@H](CCC4=CC(=O)CC[C@@]43C)[C@@H]1CC[C@@H]2C(=O)O,inactive
2,C[C@]12Cc3nonc3C[C@@H]1CC[C@@H]1[C@@H]2CC[C@@]2(C)[C@H]1CC[C@]2(C)O,inactive
3,C#C[C@]1(O)C=C[C@H]2[C@@H]3CCC4=CC(=O)CC[C@@H]4[C@H]3CC[C@@]21CC,inactive
4,CC(CC(C#N)(c1ccccc1)c1ccccc1)N(C)C (stereo not given),inactive
5,CCO[C@H]1O[C@@H]2OC3(C)CC[C@H]4[C@H](C)CC[C@@H]([C@H]1C)[C@@]24OO3,inactive
6,COc1cc(N)c(Cl)cc1C(=O)NC1CN2CCC1CC2 (stereo not given),inactive
7,C[C@H]1C(=O)O[C@@H]2CCN3CC=C(COC(=O)[C@](C)(O)[C@]1(C)O)[C@H]23,inactive
8,CCC1(c2ccccc2)CCC(=O)NC1=O (stereo not given),inactive
9,CC#C[C@]1(O)CC[C@H]2[C@@H]3C[C@H](C)C4=CC(=O)CC[C@]4(C)[C@H]3CC[C@@]21C,inactive
10,CN(C)C(=O)Oc1cc(OC(=O)N(C)C)cc(C(O)CNC(C)(C)C)c1 (stereo not given),inactive
11,CNC(=O)NC(O)C(Cl)(Cl)Cl (stereo not given),inactive
12,C#C[C@]1(O)CC[C@H]2[C@@H]3CCC4=CC(=O)CCC4=C3C=C[C@@]21CC,inactive
13,O=c1n(Cl)c(=O)n(Cl)c(=O)n1Cl,inactive
14,CN(C)CCc1c[nH]c2cccc(O)c12,inactive
15,CC(C)=CCN1CC[C@@]2(C)c3cc(O)ccc3C[C@@H]1[C@@H]2C,inactive
16,CN1CCc2cc(Cl)c(O)cc2[C@H]2c3ccccc3CC[C@@H]21,inactive
17,CN1C[C@@H](NS(=O)(=O)N(C)C)C[C@@H]2c3cccc4c3c(cn4C)C[C@H]21,inactive
18,CC(C(O)c1ccccc1)N(C)C/C=C/c1ccccc1 (stereo not given),inactive
19,N#Cc1nn(-c2c(Cl)cc(C(F)(F)F)cc2Cl)c(N)c1S(=O)C(F)(F)F (stereo not given),inactive
20,C[C@]12CC[C@H]3[C@@H](CCC4=CC(=O)CC[C@@H]43)[C@@H]1CC[C@@H]2O,inactive
